# Source: PubChem BioAssay (NCATS)
# Records with an inconclusive call do not appear. Active and inactive are the calls of the source. Calls follow the shape of the dose curve; as a rule, active = well fitted inhibition curve with a large enough effect; inconclusive = small, poorly fitted or top-dose-only effect; inactive = flat fitted curve, though single readings scatter.
# Tested on: JCK
# Assay: qHTS profiling for inhibitors of Plasmodium falciparum proliferation (AID 504749); also: nearly all actives have a fitted effect of over 60% in size;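 as to activity, negative = inhibition: 0% = DMSO vehicle and full inhibition = artemisinin control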
# Settings: P. falciparum in erythrocytes, SYBR Green DNA, 72 h; series mostly up to 28.7 µM; activity, negative = inhibition: at the top concentration
# Method in brief: (§1)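 SYBR Green fluorescence of parasite DNA, read after lysis and overnight dark incubation, measured growth over 72 h in erythrocyte culture at 0.3% parasitemia and 2.5% hematocrit. Data normalised to DMSO and 0.29 uM artemisinin, with plate-drift correction.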
# Potency is read from the fitted curve at half-maximal effect.
row,SMILES,"activity, negative = inhibition"
1,CC(C)NC[C@H](O)COc1ccc(CC(N)=O)cc1,7.32% (inactive)
2,CC(O)C(O)[C@H]1CNc2nc(N)[nH]c(=O)c2N1 (stereo not given in full),12.4% (inactive)
3,CN1C2CCC1CC(OC(c1ccccc1)c1ccccc1)C2 (stereo not given),-21.3% (inactive)
4,CCCCCCCCCCCCCCCCCCOC[C@H](COP(=O)([O-])OCC[N+](C)(C)C)OC,7.54% (inactive)
5,CCCCCCCCCCCCCCC[C@H](O)[C@H](N)CO,0.948% (inactive)

# Tested on: N140
# Assay: as above
# Settings: P. falciparum in erythrocytes, SYBR Green DNA, 72 h; series mostly up to 28.7 µM; activity, negative = inhibition: at the top concentration
# Method in brief: as §1
SMILES,"activity, negative = inhibition",Potency
CC(C)NC[C@H](O)COc1ccc(CC(N)=O)cc1,15.4% (inactive),
CC(O)C(O)[C@H]1CNc2nc(N)[nH]c(=O)c2N1 (stereo not given in full),16.6% (inactive),
CN1C2CCC1CC(OC(c1ccccc1)c1ccccc1)C2 (stereo not given),-22.5% (inactive),
CCCCCCCCCCCCCCCCCCOC[C@H](COP(=O)([O-])OCC[N+](C)(C)C)OC,13.9% (inactive),
c1ccc(C2CN3CCSC3=N2)cc1 (stereo not given),,3.98 µM (active)
CCCCCCCCCCCCCCC[C@H](O)[C@H](N)CO,15.9% (inactive),

# Tested on: P93_24
# Assay: as above
# Settings: P. falciparum in erythrocytes, SYBR Green DNA, 72 h; series mostly up to 28.7 µM; activity, negative = inhibition: at the top concentration
# Method in brief: as §1
SMILES,"activity, negative = inhibition",Potency
CC(O)C(O)[C@H]1CNc2nc(N)[nH]c(=O)c2N1 (stereo not given in full),7.29% (inactive),
CCCCCCCCCCCCCCCCCCOC[C@H](COP(=O)([O-])OCC[N+](C)(C)C)OC,-1.64% (inactive),
c1ccc(C2CN3CCSC3=N2)cc1 (stereo not given),,2.82 µM (active)
CCCCCCCCCCCCCCC[C@H](O)[C@H](N)CO,9.77% (inactive),

# Tested on: P94_40
# Assay: as above
# Settings: P. falciparum in erythrocytes, SYBR Green DNA, 72 h; series mostly up to 28.7 µM; activity, negative = inhibition: at the top concentration
# Method in brief: as §1
SMILES,"activity, negative = inhibition",Potency
CC(C)NC[C@H](O)COc1ccc(CC(N)=O)cc1,4.21% (inactive),
CC(O)C(O)[C@H]1CNc2nc(N)[nH]c(=O)c2N1 (stereo not given in full),2.92% (inactive),
CCCCCCCCCCCCCCCCCCOC[C@H](COP(=O)([O-])OCC[N+](C)(C)C)OC,7.99% (inactive),
c1ccc(C2CN3CCSC3=N2)cc1 (stereo not given),,3.55 µM (active)
CCCCCCCCCCCCCCC[C@H](O)[C@H](N)CO,3.52% (inactive),

# Tested on: PAD
# Assay: as above
# Settings: P. falciparum in erythrocytes, SYBR Green DNA, 72 h; series mostly up to 28.7 µM; activity, negative = inhibition: at the top concentration
# Method in brief: as §1
SMILES,"activity, negative = inhibition",Potency
CC(C)NC[C@H](O)COc1ccc(CC(N)=O)cc1,8.11% (inactive),
CC(O)C(O)[C@H]1CNc2nc(N)[nH]c(=O)c2N1 (stereo not given in full),13% (inactive),
CCCCCCCCCCCCCCCCCCOC[C@H](COP(=O)([O-])OCC[N+](C)(C)C)OC,8.34% (inactive),
c1ccc(C2CN3CCSC3=N2)cc1 (stereo not given),,7.94 µM (active)
CCCCCCCCCCCCCCC[C@H](O)[C@H](N)CO,3.31% (inactive),

# Tested on: PC15
# Assay: as above
# Settings: P. falciparum in erythrocytes, SYBR Green DNA, 72 h; series mostly up to 28.7 µM; activity, negative = inhibition: at the top concentration
# Method in brief: as §1
SMILES,"activity, negative = inhibition",Potency
CC(C)NC[C@H](O)COc1ccc(CC(N)=O)cc1,10.3% (inactive),
CC(O)C(O)[C@H]1CNc2nc(N)[nH]c(=O)c2N1 (stereo not given in full),7.52% (inactive),
CCCCCCCCCCCCCCCCCCOC[C@H](COP(=O)([O-])OCC[N+](C)(C)C)OC,1.62% (inactive),
c1ccc(C2CN3CCSC3=N2)cc1 (stereo not given),,2.82 µM (active)
CCCCCCCCCCCCCCC[C@H](O)[C@H](N)CO,0.832% (inactive),
